# From PubChem BioAssay (NCATS)
# Inconclusive results are not listed. Calls of active or inactive are those of the source. Calls follow the shape of the dose curve; as a rule, active = well fitted curve in the direction sought with a large enough effect; inconclusive = small, poorly fitted or top-dose-only effect, or another doubt; inactive = no such curve, though single readings can be large; an effect the other way counts as inactive or inconclusive.
# Target: Aldehyde dehydrogenase, mitochondrial (Homo sapiens) (UniProt P05091)
# Experiment: qHTS for Inhibitors of the Aldehyde Dehydrogenase Family (ALDH2) Primary screen (AID 2061308);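 also: plate controls were vehicle for no effect and reference inhibitor for full effect; nearly all actives have a fitted effect of over 55% in size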
# Conditions: ALDH2 enzyme inhibition qHTS, 1536-well; series mostly up to 56 µM; activity change, negative = inhibition: at the top concentration
SMILES,"activity change, negative = inhibition",Potency
O=C(Nc1cc(C(F)(F)F)ccc1Cl)[C@H](O)CCc1ccccc1,17.6% (inactive),
CCN1CCCC1Cn1c(-c2ccccc2)nc2c(N3CCOCC3)nc(C)nc21 (stereo not given),9.19% (inactive),
Cc1cc(N[S+](=O)([O-])c2ccc(NC(=O)Cc3ccc(F)c(C(F)(F)F)c3)cc2)no1,10% (inactive),
COc1cc(C2CC(=O)Nc3c2cc(Br)c2ccccc32)cc(OC)c1OC (stereo not given),-2.19% (inactive),
O=C(O)c1ccncc1Nc1nn(CCN2CCC(F)(F)CC2)c2ccc(F)cc12,-11.7% (inactive),
CCCn1c(C)nc2c(NCCO)nc(C)nc21,2.48% (inactive),
Cc1ccc(OCCn2c(CCNC(=O)Cc3cccc4ccccc34)nc3ccccc32)cc1,-9.41% (inactive),
FC(F)(F)c1ccccc1-c1nc(NCc2cccc(Cl)c2)c2ccccc2n1,18.1% (inactive),
COc1ccc([S+](=O)([O-])N2CCN([S+](=O)([O-])c3ccc4c(c3)OCCO4)CC2)c(OC)c1,9.65% (inactive),
COc1ccc(NC(=O)c2[nH]c(C)c(C(C)=O)c2C)cc1[S+](=O)([O-])Nc1ccccc1C#N,-17.9% (inactive),
CC(=O)Nc1sc2c(c1-c1nc(-c3ccccc3)cs1)CCN(C(C)C)C2,13.1% (inactive),
O=C(/C=C/c1c(F)c(F)c(F)c(F)c1F)Nc1cccc([S+](=O)([O-])Nc2ccccc2F)c1,4.67% (inactive),
O=C1CCCC2=C1C(c1[nH]ncc1Cl)N=C(Nc1nc3ccc(Cl)cc3o1)N2 (stereo not given),1.14% (inactive),
O=S(=O)(NCCNc1nc(-c2ccco2)nc2ccccc12)c1ccccc1,-0.317% (inactive),
COc1cccc(-c2nnc3n2N=C(c2cc(OC)ccc2OC)CS3)c1,14.8% (inactive),
COc1cccc(C2=Nn3c(nnc3-c3ccccc3OC)SC2)c1,9.06% (inactive),
COc1cc(NC(=O)C(OC(=O)CNC(=O)c2ccccc2)c2ccccc2)cc(OC)c1 (stereo not given),9.07% (inactive),
Cc1noc(C)c1-c1ccc2ncnc(NC(C)c3ccco3)c2c1 (stereo not given),-21.8% (inactive),
CC(C)c1ccccc1-c1ncc(F)c(NCC2CCN(c3cccnc3)CC2)n1,-26.9% (inactive),
COc1ccc(C2=Nn3c(nnc3-c3ccc(OC)c(OC)c3)SC2)cc1OC,13.9% (inactive),

SMILES,"activity change, negative = inhibition",Potency
CCOc1ccccc1-c1nnc2n1N=C(c1cc(OC)cc(OC)c1)CS2,12.6% (inactive),
COc1ccc(C2c3c(nc(C)[nH]c3=O)Oc3ccc4ccccc4c32)cc1OC (stereo not given),0.972% (inactive),
COc1cccc(C2c3c(ncn(-c4ccccc4C(C)(C)C)c3=N)Oc3ccc4ccccc4c32)c1 (stereo not given),2.21% (inactive),
Cc1cc(NS(=O)(=O)c2cc3c(cc2F)NC(=O)CC3)ccc1F,,inactive
O=S(=O)(NCCNS(=O)(=O)c1c(F)cccc1F)c1ccc2c(c1)OCCO2,21.3% (inactive),
CCNC(=O)c1ccc(-c2ccc3ncnc(NCc4nccs4)c3c2)o1,-0.933% (inactive),
Cc1cc2c(s1)c1cnn(Cc3cc(C(F)(F)F)ccc3F)c(=O)c1n2C,14.5% (inactive),
Cn1c2cc(Br)sc2c2cnn(Cc3ccccc3F)c(=O)c21,,inactive
O=C1CCCC2=C1C(c1cccc(C(F)(F)F)c1)N=C(Nc1nc3ccccc3o1)N2 (stereo not given),7.92% (inactive),
O=C(/C=C/n1cnc(-c2cc(C(F)(F)F)cc(C(F)(F)F)c2)n1)NNc1cnccn1,-1.93% (inactive),
O=C(Nc1ccc([S+](=O)([O-])Nc2nccs2)cc1)c1ccn[nH]1,4.67% (inactive),
O=C1CCCC2=C1C(c1ccccc1C(F)(F)F)N=C(Nc1nc3ccccc3o1)N2 (stereo not given),-0.0439% (inactive),
O=C(O)c1ccc(-c2ccc3ncnc(NCc4nccs4)c3c2)o1,-8.73% (inactive),
O=C(NC1CCCc2c1cnn2-c1ccc(F)cc1F)c1ccn[nH]1 (stereo not given),5.89% (inactive),
O=C(c1ccccc1O)N(Cc1ccccc1)Cc1cccs1,-0.858% (inactive),
COc1ccc(C(=O)OCC#CCSc2nnc(-c3cccc4ccccc34)o2)cc1,2.18% (inactive),
Cn1nnnc1Sc1ncnc2scc(-c3ccc(C#N)cc3)c12,17% (inactive),
Cc1ccc(-c2nn3c(C)nnc3s2)cc1NC(=O)c1ccc(-c2cccc(Cl)c2)o1,,inactive
O=C(Nc1ccc(Cl)c(C(F)(F)F)c1)Nc1nnc(-c2cccnc2)s1,3.43% (inactive),
O=C(O)c1ccc(-c2cccc(-c3nn4c(=O)cc(N5CCNCC5)nc4s3)c2)cc1,9.08% (inactive),

# Target: Retinaldehyde dehydrogenase 3 (Homo sapiens) (UniProt P47895)
# Experiment: qHTS for Inhibitors of the Aldehyde Dehydrogenase Family (ALDH1A3) Primary screen (AID 2061315);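 also: plate controls were DMSO vehicle for no effect and reference inhibitor for full effect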
# Conditions: ALDH inhibition qHTS; series mostly up to 56 µM; activity change, negative = inhibition: at the top concentration
SMILES,"activity change, negative = inhibition",Potency
O=C(Nc1cc(C(F)(F)F)ccc1Cl)[C@H](O)CCc1ccccc1,11.9% (inactive),
CCN1CCCC1Cn1c(-c2ccccc2)nc2c(N3CCOCC3)nc(C)nc21 (stereo not given),-2.41% (inactive),
Cc1cc(N[S+](=O)([O-])c2ccc(NC(=O)Cc3ccc(F)c(C(F)(F)F)c3)cc2)no1,9.18% (inactive),
COc1cc(C2CC(=O)Nc3c2cc(Br)c2ccccc32)cc(OC)c1OC (stereo not given),6.9% (inactive),
O=C(O)c1ccncc1Nc1nn(CCN2CCC(F)(F)CC2)c2ccc(F)cc12,-10.5% (inactive),
CCCn1c(C)nc2c(NCCO)nc(C)nc21,4.6% (inactive),
Cc1ccc(OCCn2c(CCNC(=O)Cc3cccc4ccccc34)nc3ccccc32)cc1,-0.515% (inactive),
FC(F)(F)c1ccccc1-c1nc(NCc2cccc(Cl)c2)c2ccccc2n1,-3.46% (inactive),
COc1ccc([S+](=O)([O-])N2CCN([S+](=O)([O-])c3ccc4c(c3)OCCO4)CC2)c(OC)c1,0.38% (inactive),
COc1ccc(NC(=O)c2[nH]c(C)c(C(C)=O)c2C)cc1[S+](=O)([O-])Nc1ccccc1C#N,1.54% (inactive),
CC(=O)Nc1sc2c(c1-c1nc(-c3ccccc3)cs1)CCN(C(C)C)C2,-12.9% (inactive),
O=C(/C=C/c1c(F)c(F)c(F)c(F)c1F)Nc1cccc([S+](=O)([O-])Nc2ccccc2F)c1,3.91% (inactive),
O=C1CCCC2=C1C(c1[nH]ncc1Cl)N=C(Nc1nc3ccc(Cl)cc3o1)N2 (stereo not given),6.27% (inactive),
O=S(=O)(NCCNc1nc(-c2ccco2)nc2ccccc12)c1ccccc1,-4.61% (inactive),
COc1cccc(-c2nnc3n2N=C(c2cc(OC)ccc2OC)CS3)c1,5.53% (inactive),
COc1cccc(C2=Nn3c(nnc3-c3ccccc3OC)SC2)c1,-0.624% (inactive),
COc1cc(NC(=O)C(OC(=O)CNC(=O)c2ccccc2)c2ccccc2)cc(OC)c1 (stereo not given),-12.5% (inactive),
Cc1noc(C)c1-c1ccc2ncnc(NC(C)c3ccco3)c2c1 (stereo not given),-0.427% (inactive),
CC(C)c1ccccc1-c1ncc(F)c(NCC2CCN(c3cccnc3)CC2)n1,3.56% (inactive),
COc1ccc(C2=Nn3c(nnc3-c3ccc(OC)c(OC)c3)SC2)cc1OC,2.47% (inactive),

SMILES,"activity change, negative = inhibition",Potency
CCOc1ccccc1-c1nnc2n1N=C(c1cc(OC)cc(OC)c1)CS2,7.34% (inactive),
COc1ccc(C2c3c(nc(C)[nH]c3=O)Oc3ccc4ccccc4c32)cc1OC (stereo not given),5.91% (inactive),
COc1cccc(C2c3c(ncn(-c4ccccc4C(C)(C)C)c3=N)Oc3ccc4ccccc4c32)c1 (stereo not given),6.06% (inactive),
Cc1cc(NS(=O)(=O)c2cc3c(cc2F)NC(=O)CC3)ccc1F,,inactive
O=S(=O)(NCCNS(=O)(=O)c1c(F)cccc1F)c1ccc2c(c1)OCCO2,4.48% (inactive),
CCNC(=O)c1ccc(-c2ccc3ncnc(NCc4nccs4)c3c2)o1,-10.5% (inactive),
Cc1cc2c(s1)c1cnn(Cc3cc(C(F)(F)F)ccc3F)c(=O)c1n2C,2.74% (inactive),
Cn1c2cc(Br)sc2c2cnn(Cc3ccccc3F)c(=O)c21,,inactive
O=C1CCCC2=C1C(c1cccc(C(F)(F)F)c1)N=C(Nc1nc3ccccc3o1)N2 (stereo not given),20.5% (inactive),
O=C(/C=C/n1cnc(-c2cc(C(F)(F)F)cc(C(F)(F)F)c2)n1)NNc1cnccn1,32.6% (inactive),
O=C(Nc1ccc([S+](=O)([O-])Nc2nccs2)cc1)c1ccn[nH]1,-0.999% (inactive),
O=C1CCCC2=C1C(c1ccccc1C(F)(F)F)N=C(Nc1nc3ccccc3o1)N2 (stereo not given),-3.16% (inactive),
O=C(O)c1ccc(-c2ccc3ncnc(NCc4nccs4)c3c2)o1,5.36% (inactive),
O=C(NC1CCCc2c1cnn2-c1ccc(F)cc1F)c1ccn[nH]1 (stereo not given),-9.65% (inactive),
O=C(c1ccccc1O)N(Cc1ccccc1)Cc1cccs1,13.2% (inactive),
COc1ccc(C(=O)OCC#CCSc2nnc(-c3cccc4ccccc34)o2)cc1,3.76% (inactive),
Cn1nnnc1Sc1ncnc2scc(-c3ccc(C#N)cc3)c12,-5.38% (inactive),
Cc1ccc(-c2nn3c(C)nnc3s2)cc1NC(=O)c1ccc(-c2cccc(Cl)c2)o1,,inactive
O=C(Nc1ccc(Cl)c(C(F)(F)F)c1)Nc1nnc(-c2cccnc2)s1,12.8% (inactive),
O=C(O)c1ccc(-c2cccc(-c3nn4c(=O)cc(N5CCNCC5)nc4s3)c2)cc1,1.77% (inactive),
